Hit rate of the full screen: of about 5,500 compounds, about 2,000 (36%) were called active. About 18% were inconclusive and are not listed. Cut-off read from the data, not from the text of the source: active = normalized growth mostly below about 0.91 (no sharp cut-off); inconclusive = no clear call, values can overlap the other calls; inactive = mostly above about 0.92. The list shows a part of the results.
Assay: chemical genetic growth profiling, strain panel (AID 1159580);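 note: tested at 20 µM; growth read once vehicle control cultures reached saturation at 30 °C; 1 = growth at the plate median or of vehicle wells; lower values mean less growth of the strain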
Settings: growth OD

Measured: normalized growth

O=C(O)CN1C(=O)c2cccc3cccc(c23)C1=O
inactive: S. cerevisiae deletion strains, locus YJR043C, strain POL32, active compounds read low 1.03 | S. cerevisiae deletion strains, locus YJR066W, strain TOR1, active compounds read low 0.975 | S. cerevisiae deletion strains, locus YKL009W, strain mrt4, active compounds read low 0.987 | S. cerevisiae deletion strains, locus YKL068W, active compounds read low 0.991 | S. cerevisiae deletion strains, locus YKL085W, strain MDH1 (second series), active compounds read low 0.978 | S. cerevisiae deletion strains, locus YKL085W, strain MDH1, active compounds read low 0.978 | S. cerevisiae deletion strains, locus YKL160W, strain elf1, active compounds read low 0.956 | S. cerevisiae deletion strains, locus YKL190W, strain CNB1, active compounds read low 1 | S. cerevisiae deletion strains, locus YKR001C, strain vps1, active compounds read low 1.01 | S. cerevisiae deletion strains, locus YKR026C, strain gcn3, active compounds read low 0.996 | S. cerevisiae deletion strains, locus YKR091W, strain srl3, active compounds read low 0.986 | S. cerevisiae deletion strains, locus YLL001W, strain dnm1, active compounds read low 0.966 | S. cerevisiae deletion strains, locus YLL026W, active compounds read low 0.996 | S. cerevisiae deletion strains, locus YLL041C, strain sdh2, active compounds read low 0.983 | S. cerevisiae deletion strains, locus YLR027C, strain aat2, active compounds read low 0.996 | S. cerevisiae deletion strains, locus YLR039C, strain RIC1, active compounds read low 1 | S. cerevisiae deletion strains, locus YLR058C, strain SHM2, active compounds read low 1 | S. cerevisiae deletion strains, locus YLR102C, strain apc9, active compounds read low 0.986 | S. cerevisiae deletion strains, locus YLR113W, strain HOG1, active compounds read low 0.935 | S. cerevisiae deletion strains, locus YLR221C, strain rsa3, active compounds read low 0.977 | S. cerevisiae deletion strains, locus YLR258W, strain gsy2, active compounds read low 0.988 | S. cerevisiae deletion strains, locus YLR262C, strain YPT6 (second series), active compounds read low 0.947 | S. cerevisiae deletion strains, locus YLR262C, strain YPT6, active compounds read low 0.985 | S. cerevisiae deletion strains, locus YLR268W, strain sec22, active compounds read low 0.983 | S. cerevisiae deletion strains, locus YLR320W, strain mms22, active compounds read low 0.944 | S. cerevisiae deletion strains, locus YLR330W, strain CHS5, active compounds read low 0.989 | S. cerevisiae deletion strains, locus YLR342W, strain FKS1 (second series), active compounds read low 1.02 | S. cerevisiae deletion strains, locus YLR342W, strain FKS1, active compounds read low 0.978 | S. cerevisiae deletion strains, locus YLR357W, strain rsc2, active compounds read low 0.965 | S. cerevisiae deletion strains, locus YLR370C, strain arc18, active compounds read low 0.973 | S. cerevisiae deletion strains, locus YLR371W, strain rom2, active compounds read low 0.989 | S. cerevisiae deletion strains, locus YLR384C, strain iki3, active compounds read low 0.973 | S. cerevisiae deletion strains, locus YLR418C, strain cdc73, active compounds read low 0.988 | S. cerevisiae deletion strains, locus YML016C, strain PPZ1, active compounds read low 1 | S. cerevisiae deletion strains, locus YML032C, strain rad52, active compounds read low 1 | S. cerevisiae deletion strains, locus YML120C, strain ndi1, active compounds read low 0.958 | S. cerevisiae deletion strains, locus YML124C, strain tub3, active compounds read low 0.999 | S. cerevisiae deletion strains, locus YMR058W, strain fet3, active compounds read low 0.98 | S. cerevisiae deletion strains, locus YMR078C, strain ctf18, active compounds read low 0.982 | S. cerevisiae deletion strains, locus YMR125W, strain sto1, active compounds read low 0.979 | S. cerevisiae deletion strains, locus YMR129W, active compounds read low 0.996 | S. cerevisiae deletion strains, locus YMR205C, strain PFK2, active compounds read low 0.954 | S. cerevisiae deletion strains, locus YMR223W, strain ubp8, active compounds read low 0.977 | S. cerevisiae deletion strains, locus YMR231W, strain pep5, active compounds read low 0.992 | S. cerevisiae deletion strains, locus YMR307W, strain GAS1, active compounds read low 1.01 | S. cerevisiae deletion strains, locus YNL067W, strain RPL9B, active compounds read low 1.05 | S. cerevisiae deletion strains, locus YNL071W, strain lat1, active compounds read low 0.933 | S. cerevisiae deletion strains, locus YNL153C, strain GIM3, active compounds read low 1.08 | S. cerevisiae deletion strains, locus YNL183C, strain NPR1, active compounds read low 0.953 | S. cerevisiae deletion strains, locus YNL209W, strain ssb2, active compounds read low 0.986 | S. cerevisiae deletion strains, locus YNL233W, strain BNI4, active compounds read low 1.03 | S. cerevisiae deletion strains, locus YNL248C, strain rpa49, active compounds read low 0.969 | S. cerevisiae deletion strains, locus YNL250W, strain rad50, active compounds read low 0.941 | S. cerevisiae deletion strains, locus YNL271C, strain bni1, active compounds read low 0.998 | S. cerevisiae deletion strains, locus YNL298W, strain CLA4, active compounds read low 0.984 | S. cerevisiae deletion strains, locus YNL307C, strain MCK1, active compounds read low 0.994 | S. cerevisiae deletion strains, locus YNL322C, strain KRE1 (second series), active compounds read low 0.987 | S. cerevisiae deletion strains, locus YNR049C, strain mso1, active compounds read low 0.981 | S. cerevisiae deletion strains, locus YNR052C, strain pop2, active compounds read low 0.969 | S. cerevisiae deletion strains, locus YOL006C, strain TOP1, active compounds read low 1.08 | S. cerevisiae deletion strains, locus YOL012C, strain htz1 0.878 | S. cerevisiae deletion strains, locus YOL147C, strain pex11, active compounds read low 0.988 | S. cerevisiae deletion strains, locus YOR001W, strain rrp6, active compounds read low 0.974 | S. cerevisiae deletion strains, locus YOR061W, strain CKA2, active compounds read low 1.01 | S. cerevisiae deletion strains, locus YOR069W, strain VPS5, active compounds read low 0.998 | S. cerevisiae deletion strains, locus YOR070C, strain gyp1, active compounds read low 0.99 | S. cerevisiae deletion strains, locus YOR080W, strain dia2, active compounds read low 0.989 | S. cerevisiae deletion strains, locus YOR083W, strain WHI5, active compounds read low 0.967 | S. cerevisiae deletion strains, locus YOR106W, strain vam3, active compounds read low 0.955 | S. cerevisiae deletion strains, locus YOR136W, strain idh2, active compounds read low 0.991 | S. cerevisiae deletion strains, locus YOR144C, strain elg1, active compounds read low 0.987 | S. cerevisiae deletion strains, locus YOR184W, strain ser1, active compounds read low 1.02 | S. cerevisiae deletion strains, locus YOR231W, strain MKK1, active compounds read low 0.977 | S. cerevisiae deletion strains, locus YOR265W, strain rbl2, active compounds read low 0.985 | S. cerevisiae deletion strains, locus YOR270C, strain vph1, active compounds read low 0.876 | S. cerevisiae deletion strains, locus YOR290C, strain snf2, active compounds read low 0.943 | S. cerevisiae deletion strains, locus YOR316C, strain cot1, active compounds read low 0.992 | S. cerevisiae deletion strains, locus YPL051W, strain arl3, active compounds read low 0.97 | S. cerevisiae deletion strains, locus YPL078C, strain atp4, active compounds read low 0.976 | S. cerevisiae deletion strains, locus YPL106C, strain sse1, active compounds read low 0.954 | S. cerevisiae deletion strains, locus YPL240C, strain hsp82, active compounds read low 0.98 | S. cerevisiae deletion strains, locus YPL256C, strain CLN2, active compounds read low 0.961 | S. cerevisiae deletion strains, locus YPR119W, strain clb2, active compounds read low 0.987 | S. cerevisiae deletion strains, locus YPR141C, strain kar3, active compounds read low 0.994 | S. cerevisiae deletion strains, locus YPR163C, strain tif3, active compounds read low 0.99 | S. cerevisiae deletion strains, locus YPR167C, strain met16, active compounds read low 0.986 | S. cerevisiae deletion strains, strain wtn01, active compounds read low 0.976 | S. cerevisiae strains, strain wild type, active compounds read low 1

— PubChem BioAssay AID1159580 (chemical genetic matrix, 2015)
